# Gal4-VP16 FLuc = inhibits Gal4-VP16 luciferase reporter, ROR gamma counter-screen; Drosophila S2 Gal4-VP16 UAS-luciferase, luminescence, 20 h; Potency, µM (top dose mostly 53.6 µM), for inactives: at the highest dose activity, negative = inhibition, usual class: inhibitors; hit rate 3.5% among 310,000; AID 2546;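 also: Gal4-VP16 expression switched on by copper sulfate through the metallothionein promoter; potency is read from the fitted curve at half-maximal effect; % is scaled to controls: 0 for no effect and ±100 for the full control effect; nearly all actives have a fitted effect of over 50% in size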
# SW480 rerep = inducers of DNA re-replication in SW480 colon cancer cells. SW480 DNA re-replication, Hoechst DNA content imaging, 48 h. AID 624297. Potency, µM (titrated, usually from 46.1 µM), for inactives: top-dose re-replication activation, hits mostly activators. hit rate 1.8% among 340,000; also: potency is read from the fitted curve at half-maximal effect; % of control where 0% means no effect; nearly all actives have a fitted effect of over 55% in size
#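 SW480 cells exposed to compounds for 48 hr at 37 C, 5% CO2, then Hoechst-stained 40 min. Nuclear DNA content imaged by fluorescence scanning (405 nm excitation, 500-530 nm emission); re-replication scored as increased high-intensity nuclei.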
# IL1B secr inh = inhibitors of inflammasome signaling (IL-1 beta secretion); THP-1 LPS/ATP IL-1B secretion, AlphaLISA, 16 h; hits give low values; activity change, % at 57.5 µM; hit rate 4.7% among 360,000; in the data active = activity change below about -50%; inconclusive = mostly about -30% to -49%; also: % is scaled to controls: 0 for no effect and ±100 for the full control effect
#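 Secreted IL-1B measured by AlphaLISA bead assay after 16 h compound exposure of THP-1 cells; compounds (final up to 57.5 uM) added 1 h before LPS (250 ng/mL) and ATP (1.25 mM) stimulation; lower signal means less secretion.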
# MCF10A rerep = induces DNA re-replication in MCF 10a normal breast cells | hit rate 2.9% among 350,000 | MCF 10A DNA re-replication, Hoechst nuclear intensity, 48 h | Potency, µM (doses to about 46.1 µM), without a hit: at the highest dose activity, positive = re-replication, actives largely listed as activators | AID 624296; also: potency is read from the fitted curve at half-maximal effect; % of control where 0% means no effect; nearly all actives have a fitted effect of over 50% in size
# RORgamma inh = inhibitors of mouse ROR gamma transcriptional activity; hit rate 5.4% among 310,000; Potency, µM (titrated, usually from 53.6 µM), without a hit: at the top dose activity change, negative = inhibition, actives largely listed as inhibitors; P51450; Drosophila S2 Gal4-RORgamma UAS-luciferase reporter, 20 h; AID 2551; also: potency is read from the fitted curve at half-maximal effect; % is scaled to controls: 0 for no effect and ±100 for the full control effect; nearly all actives have a fitted effect of over 60% in size
# Target sequence (P51450 whole entry, looked up, the tested form may be a part): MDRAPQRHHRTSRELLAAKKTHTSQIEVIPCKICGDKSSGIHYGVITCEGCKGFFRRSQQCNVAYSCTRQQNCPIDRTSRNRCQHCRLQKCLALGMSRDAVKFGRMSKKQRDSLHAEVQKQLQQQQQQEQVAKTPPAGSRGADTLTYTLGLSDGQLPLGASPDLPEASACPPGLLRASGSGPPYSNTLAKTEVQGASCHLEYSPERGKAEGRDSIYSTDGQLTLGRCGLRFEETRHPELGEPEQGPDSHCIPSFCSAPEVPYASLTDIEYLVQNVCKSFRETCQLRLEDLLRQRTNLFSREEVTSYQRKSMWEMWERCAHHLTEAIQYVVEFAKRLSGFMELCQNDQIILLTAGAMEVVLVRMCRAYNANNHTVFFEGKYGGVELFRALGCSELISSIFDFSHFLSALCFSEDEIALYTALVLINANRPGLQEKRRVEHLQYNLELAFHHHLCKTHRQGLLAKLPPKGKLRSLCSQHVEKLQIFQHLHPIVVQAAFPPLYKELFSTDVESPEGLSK
#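 Schneider cells (Drosophila), stable Gal4 DBD–ROR gamma + UAS-luc; 1 hr cmpd preincubation; Cu2+ induction 700 uM final; 20 hr ambient; luminescence.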
# * = called active by the depositor; u = inconclusive; x = no result shown; [ ] = dose if it differs, or a comment. Sampled rows, rich in hits. Any-hit rate of the full collection: about 11%. Unless noted, calls follow the shape of the dose curve; as a rule, active = well fitted curve in the direction sought with a large enough effect; inconclusive = small, poorly fitted or top-dose-only effect, or another doubt; inactive = no such curve, though single readings can be large; an effect the other way counts as inactive or inconclusive.
SMILES,Gal4-VP16 FLuc,SW480 rerep,IL1B secr inh,MCF10A rerep,RORgamma inh
CSc1ccc(/C=N/NC(=O)c2ccc(O)cc2)cc1,2.24µM*,-1.9%,-4.5,-8.0%,0.562µM*
Cn1/c(=N/NC(=O)c2cccc(OC(F)F)c2)sc2ccccc21,14.1µM*,-1.6%,-1.4,-2.4%,10µM*
CN(Cc1ccco1)c1nc(-c2ccoc2)nc2ccccc12,-6.4%,x,x,x,-0.4%
Cc1ccc(S(=O)(=O)n2ccc3c(OCCOCCNCc4ccc(F)cc4)cccc32)cc1,u,4.7%,-88.5*,u,-89.0%
CC1=CC(C)(C)Nc2ccc(OC(=O)c3cccnc3)cc21,0.794µM*,3.66µM*,-98.4*,2.59µM*,0.501µM*
Cc1ccc(C)c(NC(=S)NC(C)C(c2ccccc2)N2CCN(C)CC2)c1 (configuration not stated),-16.5%,-2.6%,-61.8*,10.6%,12.6µM*
CN(CCc1ccc(Cl)c(Cl)c1)CCN1CCCC1,9.3%,x,x,x,-15.3%
CCCC#Cc1ccc2c(c1)O[C@H](CN(C)S(=O)(=O)c1cccc(OC)c1)[C@H](C)CN([C@H](C)CO)S2(=O)=O,x,x,-15.9,x,x
S=c1[nH]nc(-c2ccccn2)n1/N=C/c1ccc(Cl)c(Cl)c1,-23.4%,-40.2%,x,-3.6%,7.08µM*
Cc1ccc(C(C)C)c(OC/C(O)=C(\C#N)c2nc3ccccc3[nH]2)c1,u,u,-5.4,16.4µM*,2.24µM*
CC(C)OCc1c(C(=O)OC/C(O)=C(\C#N)c2nc3ccccc3[nH]2)oc2ccccc12,-20.7%,u,20.6,29.5%,-40.2%
CC(C(=O)NC1C=CS(=O)(=O)C1)N1C(=O)/C(=C/c2cccc(Cl)c2)SC1=S (configuration not stated),-70.6%,7.4%,-67.8*,u,u
O=C(Nc1cc(S(=O)(=O)Nc2ccc(Cl)cc2)ccc1N1CCCCC1)c1ccc(F)cc1,-26.1%,u,-66.2*,u,u
CN(C)c1ncnc2c1ncn2[C@H]1CN(Cc2ccc(Cl)cc2)C[C@@H](CO)O1,x,x,22.5,x,x
CCCc1ccc2oc(C(=O)N(Cc3ccncc3)CC3CCCO3)c(C)c2c1 (configuration not stated),0.0%,u,-84.6*,u,-37.1%
COc1ccc(S(=O)(=O)N2CCOCC2)cc1NC(=O)C1CCCCN1S(=O)(=O)c1ccccc1 (configuration not stated),x,-1.7%,u,-2.8%,x
Cc1cc(C(=O)N/N=C/c2cccc([N+](=O)[O-])c2)c2ccccc2n1,2.5%,4.4%,4.8,17.7%,-37.7%
CCN1CCN(c2nn3c(=O)c4ccccc4nc3c3ccccc23)CC1,1.4%,5.3%,-58.5*,-7.5%,-5.9%
N#CC1C(=O)NC(=O)C(C#N)C12CCCC(C(F)(F)F)C2 (configuration not stated),x,-5.9%,-6.6,-1.7%,x
CC(C)OC(=O)CC1C(=O)NCCN1C(=S)NC(=O)c1ccc(F)cc1 (configuration not stated),8.91µM*,11.4%,17.3,1.1%,3.16µM*
CC(=O)c1cccc(NC(=O)c2cc(=O)[nH]c3ccc(S(=O)(=O)N4CCOCC4)cc23)c1,x,-1.3%,33.6,-0.6%,x
CC(C)Nc1nc2ccccc2c(=O)[nH]1,-14.2%,14.9%,23.8,18.1%,-22.5%
Cc1nc(C/C(=N\N)c2ccc(O)cc2O)cs1,-1.2%,1.3%,30.6,1.2%,11.7%
CCN(C(=O)Cn1c(Cl)nc2c1c(=O)n(C)c(=O)n2C)C1CCCCC1,x,-9.0%,11.1,6.6%,x
O=C(O)COc1ccc(NC(=O)c2cccs2)cc1,x,-5.6%,10.5,-1.3%,x
O=c1[nH]c(C2CCN(S(=O)(=O)c3ccccc3F)CC2)nc2c1nnn2Cc1ccc(F)cc1,10.3%,-0.6%,-22.0,10.0%,-2.9%
O=C(/C=C\Nc1ccccn1)c1ccc(Cl)cc1,10µM*,-16.3%,-2.9,-17.5%,7.08µM*
Cc1nc(NCc2ccco2)c2cn[nH]c2n1,x,-13.4%,27.6,5.7%,x
COc1cccc(CN(C)C(=O)CCc2nnc(-c3ccsc3)o2)c1,-9.9%,0.9%,-7.4,-0.1%,-20.4%

# Screens deposited in PubChem by National Center for Advancing Translational Sciences (NCATS).
